Screen size: about 360,000 compounds; about 11,000 (3.1%) were called active. Inconclusive results (about 4%) are left out. The list comes from a sample in which actives are over-represented; it also holds similar structures and randomly drawn compounds. A number with no mark means an inactive call. Calls come from the whole dose curve; as a rule, active = well fitted inhibition curve with a large enough effect; inconclusive = small, poorly fitted or top-dose-only effect; inactive = no such curve, though single readings can be large or run the other way.
% is set by controls: 0 for no effect and ±100 for the full control effect; potency is the fitted concentration of half-maximal effect.

This assay concerns the target Schistosoma mansoni thioredoxin glutathione reductase (TGR) (UniProt Q962Y6). In words: qHTS Assay for the Inhibitors of Schistosoma Mansoni Peroxiredoxins. Note: nearly all actives have a fitted effect of over 60% in size. Particulars: purified TGR, DTNB reduction, TNB absorbance 405 nm; series mostly up to 114 µM; activity change, negative = inhibition: at the top concentration. From the text: Schistosomiasis is a major neglected tropical disease that currently affects over 200 million. It is caused by different species of flatworms, such as Schistosoma mansoni. Over the last century, drugs to treat the disease have evolved from potassium antimonyl tartrate, artemisinin, oxamniquine, to praziquantel, with praziquantel remaining the universally-used single drug of choice over the past three decades. However, transmission rates have changed little with praziquantel, and there is evidence for the development of drug resistant parasites. Because there is currently no suitable alternative therapy available, there is an urgent need to identify new targets and drugs for schistosomiasis treatment. Thioredoxin glutathione reductase (TGR), one uniquely positioned S. mansoni enzyme, has been identified as a major component of the worms' distinct and compressed antioxidant "firewall". TGR is a multifunctional enzyme that catalyzes the interconversion between reduced and oxidized forms of both glutathione (GSH) and thioredoxins, thus making it an attractive new antiparasitic target. Recently, a quantitative high-throughput screen of the NIH Molecular Libraries Small Molecule Repository (MLSMR, ~71K at the time of the screen in 2007) was performed using an assay that targeted both TGR and peroxiredoxin2 (Prx2, an H2O2-reducing enzymatic component of the S. mansoni redox "firewall") by following the decrease of NADPH fluorescence. […] Additional mechanistic link between exogenous NO donation and parasitic injury for the oxadiazole-2-oxide class of compounds was also expanded and better defined. Although the screen addressed both TGR and Prx2, the assay required post-screen target deconvolution for further characterization of the actives. In addition, the fluorescence assay was also subject to fluorescence interference from compound library members. We have developed a 1536-well-based kinetic HTS assay to address TGR alone. The assay followed the reduction of 5, 5'-dithiobis (2-nitrobenzoic acid) (DTNB) (Ellman's reagent) by NADPH and measured the increase in absorbance at 412 nm of the reaction product, TNB. […] This assay format can be used to screen the current MLSMR collection (with >300K compounds available) to find novel TGR inhibitors. Furoxan is a good choice to serve as a positive control in the primary HTS assay.
Three microliters of reagents (100 uM NADPH and 20 nM TGR or 100 uM NADPH as no-enzyme control) were dispensed into 1,536-well black clear-bottomed plates. Compounds (23 nL) were transferred via Kalypsys pin tool equipped with 1536-pin array (10 nL slotted pins, V&P Scientific, San Diego, CA). The plates were then be incubated for 15 min at room temperature, and 1 uL aliquot of 500 uM NADPH were added, immediately followed by a 1 uL aliquot of 15 mM DTNB to start the reaction. The plate was transferred to a ViewLux high-throughput CCD imager (Perkin-Elmer, Wellesley, MA) where kinetic measurements of the TNB absorbance were acquired using a 405 excitation filter. Throughout the screen, reagent bottles and all liquid lines were made light-tight to minimize reagent degradation. All screening operations were performed on a fully integrated robotic system (Kalypsys, San Diego, CA) containing one RX-130 and two RX-90 anthropomorphic robotic arms (Staubli, Duncan, SC). Library plates were screened starting from the lowest and proceeding to the highest concentration, and a "double-dipping" step of the highest concentration was required to access higher concentrations of compounds. Vehicle-only plates, with DMSO being pin-transferred to the entire column 5-48 compound area, were inserted uniformly at the beginning and the end of each library in order to monitor for and record any shifts in the background, which can be affected by reagent dispensers or loss in enzyme activity overtime. […]
As to `Cc1ccc(S(=O)(=O)NCCC(=O)Nc2ccc(C)c(Cl)c2)cc1C`, the “activity change, negative = inhibition” value was 4.29%.
Take `COC(=O)CNC(c1ccccc1Cl)c1cc(Br)ccc1NC(=O)CCN1CCOCC1` (centres undefined): the Potency was 25.1 µM (active).
For `CC1=C(C(N)=O)C(c2ccc3c(c2)OCO3)n2nc(-c3cccc(C)c3)nc2N1` (centres undefined), the Potency is 0.251 µM (active).
In the case of `O=C(CCS(=O)(=O)c1ccccc1Cl)Nc1ccc(S(=O)(=O)Nc2ncccn2)cc1`, the Potency was 14.1 µM (active).
For `COc1cccc(NC(=O)COC(=O)CCOc2ccccc2OC)c1`, the “activity change, negative = inhibition” value was -7.41%.
With `CN(CC(=O)Nc1cccc(C(F)(F)F)c1)S(=O)(=O)c1cccs1`, the “activity change, negative = inhibition” value is -0.406%.
Same read-out and setting: the figure for `Cc1ccc(C)c(CN2C(=O)c3ccccc3S(=O)c3ccc(C(=O)N4CCOCC4)cc32)c1` (centres undefined) is -17.2%.
Regarding `O=C1N[C@@H](Cc2ccccc2)C(=O)N2[C@H]1C[C@]1(Br)c3ccccc3N(S(=O)(=O)c3ccccc3)[C@H]21`, the Potency is 22.4 µM (active).
Take `O=C(C1CCC(Cn2c(=O)c3sccc3n(Cc3ccccc3F)c2=O)CC1)N1CCCCC1` (centres undefined): the “activity change, negative = inhibition” value was 19%.
The same measure, in the same setting: the figure for `CCOC(=O)c1ccc(CN(Cc2ccccc2)S(=O)(=O)c2ccc(Cl)cc2)cc1` is 7.42%; for `CCOC(=O)C1CCN(c2csc3ccc(C)cc3c2=O)CC1` it is -5.6%.
In the case of `COc1cccc(NC(C)=[N+](C)CCNS(=O)(=O)c2ccc(Cl)cc2)c1`, the Potency was 31.6 µM (active).
Turning to `Cc1ccc(-c2cc(C(=O)N/N=C/C=C/c3ccco3)c3ccccc3n2)cc1C`, the Potency was 39.8 µM (active).
Take `COc1ccc(CNC(=O)Cn2nnc(-c3ccc(S(C)(=O)=O)cc3)n2)cc1`: the “activity change, negative = inhibition” value is -1.93%.
Same read-out and setting: the result for `Cc1ccc(NC(=O)c2ccc3[nH]c(C)cc(=O)c3c2)c(C)c1` reads 0.821%; that for `CCc1nn(CC(=O)NCC(C)c2ccccc2)c(=O)c2cc3occc3n12` (centres undefined), -3.19%.
For `CCN(CC)c1ccc2oc(=O)c(C)nc2c1`, the Potency was 35.5 µM (active).
In the case of `COc1ccc(Cn2c(C(=O)O)c(CNCCc3cccs3)c3ccc(OC)cc32)cc1`, the “activity change, negative = inhibition” value was 8.81%.
Still for that read-out and setting: the result for `CCOc1ccc(CNC(=O)C2CCC(=O)N2C2CCCC2)cc1OC` (centres undefined) reads 6.99%; that for `CSc1nc(=O)c2c(n1C)NC(=O)CC2c1ccccc1OC(C)C` (centres undefined), 3.1%.
With `O=C1N=c2ccccc2=C/C1=C\c1c(O)[nH]c(=S)[nH]c1=O`, the Potency was 10 µM (active).
Regarding `Cc1cc([N+](=O)[O-])c(-c2ccc(/C=N/n3cnnc3)o2)cc1Cl`, the Potency was 50.1 µM (active).
For the molecule `Cc1ccc(C(=O)COC(=O)C(Cc2c[nH]c3ccccc23)NC(=O)c2ccc(Br)cc2)cc1` (centres undefined), the “activity change, negative = inhibition” value was 0.457%.
For `CCN(CC)CCNC(=O)Cn1ncc2c3ccccc3n(Cc3ccccc3C)c2c1=O`, the “activity change, negative = inhibition” value is 2.19%.
The same measure, in the same setting: the result for `COc1ccc(N2CCN(C(=O)CSCc3nc(-c4ccccc4Cl)oc3C)CC2)cc1` reads -8.12%; that for `CSc1nc2ccc(C)cc2c(=O)n1-c1cccnc1`, 23.6%.
For the molecule `CCN(CC(=O)Nc1cccc(S(N)(=O)=O)c1)Cc1nc2ccccc2c(=O)[nH]1`, the “activity change, negative = inhibition” value is 2.33%.
For `COc1ccc2c(c1)c(=O)c(C(=O)c1ccccc1)cn2CC(=O)Nc1ccc2c(c1)OCCO2`, the “activity change, negative = inhibition” value is -6.11%.
The same measure, in the same setting: the result for `O=C(Nc1ccc(F)cc1)C1CCN(C(=O)c2ccc([N+](=O)[O-])cc2)CC1` reads 3.63%.
The same measure, in the same setting: the result for `COc1ccc(NC(=O)c2ccc3nc(C(C)C)oc3c2)cc1OC` reads -0.734%.
Turning to `COc1ccccc1NC(=O)c1oc2ccccc2c1NC(=O)C(C)C`, the “activity change, negative = inhibition” value was 4.86%.
Still for that read-out and setting: the figure for `CCc1ccc(NC(=O)CN2CCSc3ccc(S(=O)(=O)N4CCCC4)cc32)cc1` is 6.65%; for `O=C(COc1ccc(Cl)cc1)Nc1ccccc1OCc1cc(=O)n2ccccc2n1` it is 2.3%.
The same measure, in the same setting: the figure for `O=C(c1ccco1)N1CCN(C(=S)Nc2cc(F)cc(F)c2)CC1` is -32.1%.
`COc1cccc(-c2nc(S(=O)(=O)c3ccc(C)cc3)c(NCc3ccccc3)o2)c1`: the Potency is 44.7 µM (active).
Regarding `COc1ccc(-n2nc(C(=O)NCCc3ccc(Cl)cc3)c3c4ccccc4n(C)c3c2=O)cc1Cl`, the “activity change, negative = inhibition” value is 8.82%.
As to `CN(C)S(=O)(=O)c1cc(NC(=O)CN2C(=O)NC3(CCCc4ccccc43)C2=O)ccc1Cl` (centres undefined), the “activity change, negative = inhibition” value is -7.41%.
The same measure, in the same setting: the result for `NC(=O)C1CCN(C(=O)/C(=C/c2ccco2)NC(=O)c2ccccc2)CC1` reads -24.6%; that for `Cc1cccc(OCCSc2nc3ccc(NC(=O)COc4ccccc4C)cc3s2)c1`, -8.79%; that for `Cc1cccc(NC(=O)Cn2c(=O)n(CCC(C)C)c(=O)c3cccnc32)c1`, -5.21%.
For `Cc1ccc(OCc2nnc(SC3CCc4ccccc4C3=O)n2C)cc1` (centres undefined), the Potency is 17.8 µM (active).
With `Cc1cccc(C)c1NC(=O)CS(=O)CC(=O)N1CCN(c2ccccc2)CC1` (centres undefined), the “activity change, negative = inhibition” value is -8.81%.
Still for that read-out and setting: the figure for `Cc1cc(F)ccc1NC1(c2ccccc2)C(=O)c2ccccc2C1=O` is 8.18%; for `COc1ccc(/C=C2/SC(=O)N(CCCCCC(=O)Nc3ccccc3C(=O)O)C2=S)cc1` it is -1.67%.
Same read-out and setting: the figure for `O=C(CSc1oc(-c2ccccc2)nc1S(=O)(=O)c1ccc(Br)cc1)NC1CCCCC1` is -3.74%; for `CN=C1S/C(=C\c2c(OC)cc(OC)cc2OC)C(=O)N1C` it is -16.8%.
As for `O=C(CCCCn1c(=O)[nH]c2ccccc2c1=O)NCc1ccc2c(c1)OCO2`, the Potency was 2.51 µM (active).
In the case of `Cc1ccc(NC(=O)CCC(=O)c2ccc(Br)cc2)cc1`, the “activity change, negative = inhibition” value is -8.2%.
With `O=C(Nc1ccccc1F)C(c1ccccc1)N1Cc2ccccc2C1=O` (centres undefined), the “activity change, negative = inhibition” value is 1.88%.

For the origin of these results see PubChem BioAssay AID485364 (National Center for Advancing Translational Sciences (NCATS), 2010).
